# From PubChem BioAssay AID2685 (National Center for Advancing Translational Sciences (NCATS), 2010)
# The campaign covered roughly 320,000 compounds. About 2,100 (0.66%) were called active. Not shown: some 53% with an inconclusive outcome. The sample holds actives, similar compounds and a random draw of the others, so the mix is not that of the screen. Calls follow the shape of the dose curve; as a rule, active = well fitted inhibition curve with a large enough effect in the signal ratio, with a control signal flat (not every such curve was filed as active); inconclusive = small, poorly fitted or top-dose-only effect, or effect the other way, or a change in a side signal; inactive = flat fitted curve, though single readings scatter; the % refers to the signal ratio.
# Test: qHTS Assay for Lipid Storage Modulators in Drosophila S3 Cells;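 as to cell number change: cells counted by Cell Tracker Red CMTPX staining in the red channel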; as to lipid storage change, negative = inhibition: % is scaled to controls: 0 for no effect and ±100 for the full control effect
# Conditions: BODIPY lipid droplet fluorescence, 18-24 h, cells fed with added oleic acid; cell number change: measured here: cell count max response; series mostly up to 46.1 µM; lipid storage change, negative = inhibition: at the top concentration
# In short: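 Laser-scanning cytometry quantifies lipid droplet accumulation (500–530 nm total intensity; droplet/cell object ratio) in oleic acid-fed (400 uM added) Drosophila S3 cells treated with a concentration series. 20 uM Triacsin C defined 100% inhibition.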
# Potency is read from the fitted curve at half-maximal effect.
SMILES,"lipid storage change, negative = inhibition",cell number change [%],Potency,outcome
CCS(=O)(=O)n1nc(-c2ccco2)nc1N,0.971% (inactive),19.9,,
CC1(C)CC(=O)C2=C(C1)Oc1ncn(Cc3ccco3)c(=N)c1C2c1ccccc1 (stereo not given),,-0.936,,inactive
CCC(C)Nc1nc2c(C)cccn2c(=O)c1C=Nc1ccc(OC)cc1 (stereo not given),22.7% (inactive),,,
CCn1nc(NC(C)=O)c2cc3cccc(C)c3nc21,16% (inactive),,,
Cc1ccccc1C(=O)N1CCCC(N2CCN(Cc3ccc4c(c3)OCO4)CC2)C1 (stereo not given),5.73% (inactive),0.496,,
O=C(c1cc(COc2ccccc2)on1)N1CCCC(OCc2cccnc2)C1 (stereo not given),,,1.03 µM (active),
O=C(Cn1c(CSc2ccccc2)nc2ccccc21)Nc1ccccc1,2.53% (inactive),,,
COc1ccc2nc(NC(=O)CCNC(=O)c3ccco3)sc2c1,,15.7,8.2 µM (active),
CCOC(=O)C1=C(COC(=O)CCC(=O)c2ccc(C)cc2)NC(=O)NC1C (stereo not given),16.2% (inactive),25.4,,
C[C@H](C(=O)O)c1cccc(C(=O)c2ccccc2)c1,,5.73,,inactive
O=C(COC(=O)CNS(=O)(=O)c1cccc(Br)c1)NC(=O)Nc1ccc2c(c1)OCCO2,8.82% (inactive),,,
CC(C)NC(=O)c1cc2c(C(F)(F)F)nn(C)c2s1,,-21.4,,inactive
Cc1cc(=O)[nH]c(SCC(N)=O)c1C#N,,-10.4,23.1 µM (active),
Cc1ccc(-c2nnn(CCC(=O)N3CCCCC3C)n2)cc1 (stereo not given),5.42% (inactive),10.5,,
COC(=O)c1ccc(C2C(C(=O)OCC(C)C)=C(C)N=C3SCCC(=O)N32)cc1 (stereo not given),-0.0854% (inactive),-2.78,,
Cc1ccc(CSCC(=O)N(C)CC(=O)Nc2ccc(C)cc2)cc1,0.736% (inactive),15.6,,
Cc1ccc2[nH]c(=O)c(CN(CC3CCCO3)C(=S)Nc3ccccc3)cc2c1 (stereo not given),13.6% (inactive),-9.29,,
CCOC(=O)C1(Cc2cccc(OC)c2)CCN(Cc2cc(OC)ccc2OC)CC1,-8.02% (inactive),-22.3,,
O=C(Nc1ccc(C(=O)N2CCOCC2)cc1)Nc1cccc(Cl)c1,14.8% (inactive),5.64,,
O=P(O)(OCc1ccccc1)OCc1ccccc1,5.37% (inactive),4.18,,
CCc1c(C)nc(N)n2c(SCC(=O)N3CCN(c4ccccc4F)CC3)nnc12,0.324% (inactive),-1.8,,
COC(=O)[C@@H](Cc1ccccc1)NC(=O)[C@H]1CCC(=O)N1C(=O)OCc1ccccc1,,-26.7,7.31 µM (active),
CCSc1nnc(NC(=O)CSc2nnc(-c3c[nH]c4ccccc34)n2CC)s1,,11.1,,inactive
CCc1ccc(NC(=O)C2=CC(c3cccs3)=NS(=O)(=O)N2C)cc1,,,20.6 µM (active),
O=c1oc(-c2cccs2)nc2sc3c(c12)CCCCC3,-9.97% (inactive),7.26,,

SMILES,"lipid storage change, negative = inhibition",cell number change [%],Potency,outcome
CCOc1ccc(NC(=O)CSc2nc3ccccc3nc2N2CCOCC2)cc1,,-28,20.6 µM (active),
Cc1cccc(C)c1NC(=O)CN(C)C(=O)/C=C/c1cccs1,26% (inactive),-17,,
COc1ccc(C(=O)OCC(=O)Nc2cc(C)c(C)cc2[N+](=O)[O-])cc1,19.5% (inactive),-12.7,,
Cc1cc(C)cc(NC(=O)N2CCCC2C(=O)NCc2ccco2)c1 (stereo not given),17.2% (inactive),4.2,,
COc1cc(NC(=O)CCc2nnc3ccc(N4CCN(C)CC4)nn23)cc(OC)c1,,-14.7,,inactive
O=C(NC(C(=O)c1ccccc1)n1cnccc1=O)c1ccccc1 (stereo not given),-5.22% (inactive),-10.1,,
CC(=O)Nc1cccc(-c2nn[nH]n2)c1,7.27% (inactive),9.02,,
COc1ccc(C2=NN(C(=O)CSc3ncccn3)C(c3ccc(C)cc3)C2)cc1 (stereo not given),,-13.1,,inactive
CN(C)c1ccc(C=NCCC2(c3ccccc3)CCOC(C)(C)C2)cc1 (stereo not given),3.28% (inactive),-6.59,,
Cc1ccc(C)c2[nH]c(=O)c(CCNC(=O)c3ccc(S(=O)(=O)N4CCCC4)cc3)cc12,,-19,13 µM (active),
CCOc1ccc(Cn2nnc(C(=O)NCCc3ccc(Cl)cc3)c2N)cc1,,1.29,18.4 µM (active),
CCOC(=O)C1=CN(c2cccc(F)c2)C=C(C(=O)OCC)C1c1cc(OC)c(O)c([N+](=O)[O-])c1,,,,inactive
C/C(=N\NC(=O)CCc1ccc(S(=O)(=O)N2CCOCC2)cc1)c1ccc(OC(F)F)cc1,,-28.6,11.6 µM (active),
O=C(COc1ccccc1)NCC1CCCO1 (stereo not given),,-0.966,,inactive
O=C(CSc1ncnc2c1nnn2Cc1ccccc1)NC1CCCCC1,-3.24% (inactive),-19.4,,
O=C(NCCO)c1cc2c([nH]c3ccccc32)c(-c2ccccc2)n1,-0.328% (inactive),-12.4,,
O=C1CC2(CCN(C(=O)c3ccc(Br)cc3)CC2)Oc2ccccc21,,-15.2,,inactive
O=C(CSc1ccccc1)Nc1nnc(C2CC2)s1,-5.17% (inactive),6.15,,
C[C@H](NC(=O)OCc1ccccc1)c1nnc([C@H](C)NC(=O)OCc2ccccc2)o1,2.69% (inactive),2.65,,
Cn1c(CCN2CCN(c3ccccn3)CC2)nc2cc(NS(=O)(=O)c3ccccc3)ccc21,8.02% (inactive),8.74,,
O=C(N/N=C/c1cn(-c2ccccc2)nc1-c1ccccc1)c1ccco1,,,,inactive
CC(C)[C@H](NS(=O)(=O)c1ccc(Cl)cc1)C(=O)OCC(=O)c1c(N)n(C)c(=O)n(C)c1=O,,-5.89,29.1 µM (active),
CCOc1ccccc1OCC(=O)Oc1ccc(C)c(C)c1,2.5% (inactive),18.7,,
O=C(CC1C(=O)NCCN1Cc1cccc(C(F)(F)F)c1)NC1CCCCCC1 (stereo not given),,13.5,5.17 µM (active),
